This note sets out measurements from PubChem BioAssay (NCI).

Each structure is given as a SMILES string. About 83,000 compounds went through this panel and 20% of them were active in at least one assay; those are over-represented in the sample as a whole.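 Plates (96-well) were seeded with cells, treated with compound at one concentration, and incubated for 48 hours before percent growth was determined.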 A number with no mark means an inactive call. Calls of active or inactive are those of the source. Rule for the calls: active = growth percent below 10; inactive = the rest.

Common to all, as to assay: NCI-60 one-dose screen, 48 h (100 = growth as untreated, 0 = no growth, -100 = all killed)
The test system of assay [1] is A549/ATCC NSCLC. The following applies: 10 µM unless noted.
Assay [2] has as its system DU-145 prostate. The following applies: 10 µM unless noted.
The subject of assay [3] is K-562 leukemia. The following applies: 10 µM unless noted.
Assay [4] has as its system RXF 393 renal. The following applies: 10 µM unless noted.
Assay [5] has as its system SF-295 CNS. Conditions: 10 µM unless noted.
The subject of assay [6] is UACC-257 melanoma. The following applies: 10 µM unless noted.
The subject of assay [7] is HT29 colon. The following applies: 10 µM unless noted.
Assay [8] concerns SNB-75 CNS. The following applies: 10 µM unless noted.
Assay [9] relates to SK-MEL-2 melanoma. The following applies: 10 µM unless noted.
Assay [10] deals with ACHN renal. Conditions: 10 µM unless noted.
Assay [11] concerns CAKI-1 renal. Conditions: 10 µM unless noted.
In assay [12] the test system is A498 renal. Conditions: 10 µM unless noted.
Assay [13] has as its system HL-60(TB) leukemia. Conditions: 10 µM unless noted.
Assay [14] concerns OVCAR-5 ovarian. Conditions: 10 µM unless noted.
Assay [15] has as its system SK-OV-3 ovarian. The following applies: 10 µM unless noted.
Assay [16] has as its system HS 578T breast. Conditions: 10 µM unless noted.
For assay [17], the system named is NCI/ADR-RES ovarian. Conditions: 10 µM unless noted.
The subject of assay [18] is T-47D breast. The following applies: 10 µM unless noted.
For assay [19], the system named is BT-549 breast. The following applies: 10 µM.
The subject of assay [20] is OVCAR-4 ovarian. Conditions: 10 µM unless noted.

On to `[N-]=[N+]=NC(C(=O)O)c1ccccc1` (stereo not drawn), for which the growth in assay [1] is 95.2%; in [2], 116%; in assay [3], 94.3%; in assay [4], 140%; in assay [5], 102%; in [6] it was 98.3%. The growth in assay [7] was 99.1%; in assay [8] it was 96.6%; in assay [9], 99.5%; in [10] it was 100%; in assay [11], 91.8%; in assay [12], 101%. The growth in assay [13] is 89.4%; in [14], 102%; in assay [15], 99.5%; in assay [16], 113%; in assay [17], 107%; in [18], 103%. Also, the growth in [19] was 114%.

Turning to `Fc1ccc(C2=NN(c3ccccc3)C(c3sc(N(CCCl)CCCl)nc3Cl)C2)cc1` (stereo not drawn), the growth was 86.3% in [1]; 109% in assay [2]; 69.8% in assay [3]; 102% in assay [4]; 85.5% in assay [5]; 86.7% in assay [6]. The growth in [7] was 81.2%; in [8], 68.7%; in [9], 84.5%; in assay [10] it was 79.4%; in [11], 62.2%; in assay [12], 92.4%. Besides, the growth in assay [13] was 103%; in [14], 91.5%; in assay [20], 78.8%; in assay [15], 76.5%; in assay [16], 74.5%; in [17], 92.3%. Further, the results for the growth in assay [18] and in assay [19] were 61.5% and 99.5%, respectively.

As for `CC1=C(SCCC(=O)OCC(=O)NCCC[Te]c2ccccc2)C(=O)c2ccccc2C1=O`, the growth in [1] was 0.0697% (active); in assay [2], -6.6% (active); in assay [3], 10.2%; in assay [4], 25%; in assay [5] it was -35.6% (active); in [6], 55.1%. The growth in assay [7] was 11.2%; in assay [8], 19.2%; in assay [9] it was -33.4% (active); in assay [10], 12.4%; in assay [11], 27.4%; in [12], -11.8% (active). Moreover, the growth is -2.74% (active) in [13]; -0.604% (active) in assay [14]; 87.4% in assay [20]; -36.8% (active) in [15]; -16.9% (active) in assay [16]; -10.5% (active) in assay [17]. In addition, the figures for the growth in [18] and in assay [19] were 18.9% and -6.68% (active), respectively.

In the case of `[Br][Pb]([c]1ccccc1)([c]1ccccc1)[c]1ccccc1`, the growth is -99.2% (active) in assay [1]; -97.5% (active) in assay [2]; -46.7% (active) in assay [3]; -83.2% (active) in assay [4]; -99% (active) in [6]; -73.4% (active) in assay [7]. The growth was -100% (active) in assay [8]; -96.6% (active) in [9]; -92.8% (active) in [10]; -100% (active) in assay [11]; -100% (active) in [12]; -39.9% (active) in assay [13]. For the same compound, the growth in assay [14] was -93.1% (active); in [20] it was -100% (active); in [15], -100% (active); in [16] it was -35.6% (active); in [17], -71.6% (active); in [18], -72% (active).

For `O=C1NC(=S)NC(=O)C1=Cc1ccccc1`, the growth is 101% in assay [1]; 122% in assay [2]; 115% in assay [4]; 97.9% in [5]; 115% in [6]; 139% in [7]. The growth is 85.7% in [8]; 196% in [9]; 100% in [10]; 95% in assay [11]; 100% in [14]; 114% in assay [20]. Further, the growth in [16] was 95.9%; in assay [17], 97.7%; in assay [18] it was 93.4%.

`O=C1NC(=O)C(Cc2ccccc2)(Cc2ccccc2)C(=O)N1`: the growth in assay [1] is 104%; in assay [2], 115%; in assay [3], 86.7%; in assay [4], 113%; in [5] it was 105%; in [6] it was 108%. Moreover, the growth in assay [7] is 104%; in [8] it was 89.3%; in assay [9], 104%; in [10], 114%; in assay [11] it was 114%; in assay [12] it was 104%. The growth in assay [13] is 89.4%; in [14], 110%; in assay [20], 95.7%; in [15] it was 89.2%; in assay [16], 109%; in assay [17] it was 113%. The growth in assay [19] is 118%.

With `c1ccc2nc(OCCN3CC3)ccc2c1`, the growth in assay [1] is 74.1%; in [2], 98.6%; in assay [3], 26.8%; in assay [4], 59.1%; in assay [5], 75.8%; in assay [6] it was 59%. For the same compound, the growth in assay [7] is 43.8%; in [8] it was 77%; in [9] it was 96.3%; in [10], 88%; in assay [11] it was 90.8%; in assay [12], 102%. Further, the growth in [13] is 72.7%; in [14], 86.2%; in assay [20], 75.3%; in assay [15], 96.7%; in [16], 98.3%; in assay [17], 89.2%. For the same compound, the growth in assay [18] is 80.3%.

Take `CC(C)(C)N(Cc1ccccc1)N=O`: the growth in [1] was 93.9%; in assay [2], 107%; in [3] it was 101%; in assay [4], 93.1%; in assay [5], 100%; in assay [6], 92.1%. Besides, the growth was 104% in [7]; 86.5% in [8]; 94.6% in assay [9]; 104% in assay [10]; 92.9% in assay [11]; 95.4% in [12]. The growth in assay [13] was 106%; in [14], 98.4%; in [20], 98.2%; in assay [15], 96.2%; in [16] it was 109%; in assay [17], 113%. For the same compound, the growth was 97.3% in assay [18] and 102% in assay [19].

In the case of `CC(C)CCC[C@@H](C)[C@H]1CC[C@H]2[C@@H]3CC=C4C[C@@H](OC(=O)Cc5ccc(N(CCCl)CCCl)cc5)CC[C@]4(C)[C@H]3CC[C@]12C`, the growth in assay [1] was 112%; in assay [2], 116%; in assay [3], 90.4%; in assay [5], 119%; in assay [6], 103%; in [7], 107%. Further, the growth is 103% in [8]; 94.6% in assay [9]; 100% in assay [10]; 97% in assay [11]; 132% in assay [12]; 86.9% in assay [13]. Moreover, the growth is 98.2% in assay [14]; 114% in [20]; 114% in assay [15]; 117% in assay [16]; 102% in assay [17]; 106% in [18].
